An excerpt weighted towards active compounds, which were near 3.6% of everything screened.
WT yeast gro inh: growth inhibition of WT yeast, mitochondrial fusion screen; mitochondrial fusion phenotypic screen, WT strain; inhibition, % at 10 µM; 190,000 tested, 2.1% active; in the data active means inhibition above about 58%; tested in S. cerevisiae
HCT116 PTEN-null: suppresses growth of cells with PTEN deletion; HCT116 PTEN-null viability, CellTiter-Glo, 60 h; stronger effect = lower value; viability, % at 10 µM; 140,000 tested, 1.2% active; AID 827;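 active means viability at or below a set limit, 4 SD under the median of all tested compounds, cut at about 3.7% in these data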;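 further: PTEN knockout HCT116 line with beta catenin targeted HCT116 as companion control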
HCT116 bCat-KO: beta-catenin-lacking colon tumor cell growth suppression. AID 818. 140,000 tested, 1.5% active. viability, % at 10 µM. HCT116 beta-catenin knockout viability, CellTiter-Glo, 60 h; stronger effect = lower value;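 active means viability at or under a set limit, the compound median less 4 SD, cut at about 6% in these data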;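 further: 0% = Hyamine 1622 control at 20 µM and 100% = untreated cell control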
DAT uptake mod: human DAT dopamine uptake with cocaine, either direction; Q01959; LLC-PK1 hDAT cells, [14C]-dopamine uptake with cocaine IC80; actives deviate in either direction; B-score at 10 µM; 110,000 tested, 1.3% active; AID 449768;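 active means Z score or B-score, a plate-position-corrected score, falls beyond the plate's 99.7% confidence bounds, in either direction; inactive means both scores lie inside the 99.7% bounds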;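 further: scored against the spread of the other compound wells on the same plate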
An asterisk follows results filed as active; x = not tested or not shown.

SMILES | WT yeast gro inh | HCT116 PTEN-null | HCT116 bCat-KO | DAT uptake mod
O=C(c1ccccc1NS(=O)(=O)c1ccc(Cl)cc1)N1CCc2ccccc21 | 30 | 86 | 86 | x
CC(Nc1ccc(Cl)cc1)c1cc(Cl)ccc1O (centres undefined) | 74* | 92 | 78 | -0.2
Cn1cccc1C(=O)NC(=O)COC(=O)c1cc(S(=O)(=O)N2CCCCC2)ccc1Cl | -24 | x | x | x
CCCCCn1c(=O)[nH]c2cc(C(=O)NCCCN(CC)CC)ccc2c1=O | -1 | 72 | 85 | -3.7*
Nc1ccccc1Nc1cc(-c2ccccc2)[nH]n1 | 36 | x | x | x
CN(C)c1ccc(C2CC(=O)OC3=C2C(=O)CC(C)(C)C3)cc1 (centres undefined) | -14 | x | x | x
CCOC(=O)N1CCC(NC(=O)c2cccc3c2C(=O)N(c2ccc(OC)cc2)C3)CC1 | -5 | 75 | 87 | 1.3
CSc1ccc2c(c1)N(CCC1CCCCN1C)c1ccccc1S2 (centres undefined) | 85 | 1.4* | 1.2* | -1.7
CC1CC(C)(C)Nc2ccc(OC(=O)c3ccco3)cc21 (centres undefined) | 14 | 0.7* | 0.8* | -0.14
CCN(CCNCC(O)COCc1ccc(Cl)cc1)c1cccc(C)c1 (centres undefined) | 62* | x | x | x
N/C(=N\OC(=O)C(c1ccccc1)c1ccccc1)c1cccnc1 | 76* | 89 | 93 | 2
COc1ccc(N2CCN(Cc3nc4ccccc4c(=O)[nH]3)CC2)cc1 | -6 | 100 | 85 | -0.19
O=C(CN1C2CCCC1CC(NC(=O)c1ccccc1)C2)NC1CC1 (centres undefined) | 2 | x | x | x
NNC(=O)c1cccc(COc2ccc3c(c2)CCC3)c1 | 81* | 86 | 78 | x
CC(=O)N(Cc1c(C)nn(-c2ccccc2)c1Cl)c1ccc(Cl)cc1 | 1 | 58 | 58 | 2
COc1ccc(S(=O)(=O)N2CCOCC2)cc1N=Nc1sc(N)nc1-c1ccccc1 | 19 | 90 | 88 | x
CCn1c([N+](=O)[O-])nc2c1c(=O)[nH]c(=O)n2C | -1 | x | x | x
On1onc2c3cc(-c4ccccc4)nc3ccc21 | 81* | 1.2* | 1.8* | x
CCCOc1ccccc1-n1sc2c(c1=S)-c1cc(OC)cc3c1N(C(=O)C3=O)C2(C)C | 23 | 3.0* | 46 | -2.4
COc1ccc(OCCSc2nc(C)nc3ccccc23)cc1 | -1 | x | x | x
O=C(Cn1ccc(C(F)(F)F)n1)N/N=C/c1ccc2c(c1)OCO2 | 5 | 87 | 91 | x
CC1CCCN(c2nc(-c3cccnc3)nc3scc(-c4ccccc4)c23)C1 (centres undefined) | 61* | 43 | 32 | x
CCCCN(CCCC)c1ncnc2nc[nH]c12 | 78* | x | x | x
COc1cccc(CNC(=O)CCC2CCCN(Cc3cc(Cl)ccc3O)C2)c1 (centres undefined) | 1 | x | x | x
CCc1ccccc1NC(=O)/C(=C/c1ccco1)c1ccccc1 | 59* | 86 | 82 | 0.5
SMILES | WT yeast gro inh | HCT116 PTEN-null | HCT116 bCat-KO | DAT uptake mod
N#CCc1ccc(C(=O)c2ccccc2)s1 | 4 | 97 | 107 | 0.94
Cc1occc1-c1nnc(SCCNCCO)o1 | 0 | x | x | x
Cc1cc(N2CCN(C(c3ccccc3)c3ccc(Cl)cc3)CC2)n2ncnc2n1 (centres undefined) | 74* | 89 | 88 | x
Cc1ccc(C(=O)Nc2ccc(S(=O)(=O)NCc3ccco3)cc2)cc1 | 66* | 93 | 76 | 0.63
Cc1nc2ccccc2n1CCc1nc2c3ccccc3nc(SCC(=O)NCc3ccco3)n2n1 | -21 | 79 | 90 | 0.16
C=CCn1c(SCC(=O)c2[nH]c(C)c(C(=O)OCC)c2C)nc2scc(-c3ccccc3)c2c1=O | -3 | 1.3* | 2.0* | x
COC(=O)C1=C(C)NC2=C(C(=O)CC(C)(C)C2)C1c1cn(Cc2ccc(Br)cc2)nc1-c1ccccc1 (centres undefined) | 70* | 47 | 40 | 0.82
COc1ccc(-c2nnc3n(CCc4ccccc4)c(=O)c4ccccc4n23)c(OC)c1 | 98* | 73 | 66 | x
CC(Sc1ccccc1)C(=O)NN=C1CCN(C)CC1 (centres undefined) | 9 | x | x | x
Cc1ccc(S(=O)(=O)N2CCN(c3ccnc4cc(Cl)ccc34)CC2)cc1C | 69* | x | x | x
Cc1ccc(-n2c(-c3ccccc3)cc(/C=N/NC(=O)CC#N)c2-c2ccccc2)cc1 | 73* | x | x | x
CC(=O)c1ccccc1OCC(O)CN1CCN(CCN2C(=O)c3cccc4cccc(c34)C2=O)CC1 (centres undefined) | 9 | x | x | x
Cc1ccc(C(C(=O)NC(C)(C)C)N(Cc2cccs2)C(=O)c2csnn2)cc1 (centres undefined) | x | x | x | 0.19
O=C1NN=C(c2ccc(Cl)cc2)CC1c1cccc(Br)c1 (centres undefined) | 77* | x | x | x
CC(C)CNC(=O)c1oc2ccccc2c1COc1ccccc1 | 63* | 81 | 84 | x
